Measured values taken from PubChem BioAssay.
Calls of active or inactive are those of the source.

Columns and labels:
Albumin (Bos taurus) = Albumin (Bos taurus) (UniProt P02769); assay: compounds binding labelled BSA control protein – biochemical, small-molecule microarray, Alexa647 label, 635/667 nm fluorescence, artefact control for SMM control protein annotation, profiling panel (AID 1118); conditions: BSA-A647 binding, fluorescence 635 nm, higher = more signal;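 note: score merges 667 nm emission intensity and signal-to-noise per printed compound spot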
Sequence of Albumin (Bos taurus) (P02769 whole entry, looked up): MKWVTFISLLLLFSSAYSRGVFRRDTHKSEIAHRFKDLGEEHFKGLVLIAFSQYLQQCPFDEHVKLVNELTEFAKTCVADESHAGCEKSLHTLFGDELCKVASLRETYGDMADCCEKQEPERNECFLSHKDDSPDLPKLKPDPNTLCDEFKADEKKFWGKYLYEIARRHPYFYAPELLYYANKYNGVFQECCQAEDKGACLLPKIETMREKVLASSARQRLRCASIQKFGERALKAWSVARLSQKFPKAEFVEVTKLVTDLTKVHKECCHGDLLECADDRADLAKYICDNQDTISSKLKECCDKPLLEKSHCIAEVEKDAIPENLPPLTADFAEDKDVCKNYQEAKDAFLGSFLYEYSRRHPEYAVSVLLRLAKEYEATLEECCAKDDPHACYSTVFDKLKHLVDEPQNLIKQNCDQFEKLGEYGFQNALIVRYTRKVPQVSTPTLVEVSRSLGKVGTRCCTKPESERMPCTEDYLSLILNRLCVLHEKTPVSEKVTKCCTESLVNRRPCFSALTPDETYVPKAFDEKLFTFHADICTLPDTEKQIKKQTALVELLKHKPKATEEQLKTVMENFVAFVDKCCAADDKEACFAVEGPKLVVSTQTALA

[1] = probe aXIP binding to arrayed compounds – biochemical, NeuroSMM set, 635/667 nm fluorescence, primary screen (AID 1119); conditions: small-molecule microarray, higher = more signal, called active from +8 up or from −8 down;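 note: probe is the protein aXip251-270 applied at 1 µg/mL to compound-printed slides; binding of probe to printed compounds measured as 667 nm fluorescence plus signal to noise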
[2] = probe aNOTCH3 binding on compound microarray – biochemical, small-molecule microarray, 635/667 nm fluorescence, primary screen (AID 1120); conditions: higher = more signal;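 note: probe is a biotin-tagged antibody raised against NOTCH3 rather than NOTCH3 protein; score merges spot fluorescence near 667 nm with spot signal to noise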
[3] = probe aNOTCH2 binding on compound microarray – biochemical, small-molecule microarray, 635/667 nm fluorescence, primary screen (AID 1121); conditions: higher = more signal;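 note: score merges feature fluorescence read at 667 nm with its signal to noise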
[4] = biological target: Carbonic anhydrase 2 (Homo sapiens) (UniProt P00918); assay: compounds binding carbonic anhydrase 2 – biochemical, small-molecule microarray, Alexa647-labelled CAII, profiling panel (AID 1122); conditions: CAII-A647 binding fluorescence, higher = more signal
[5] = COS7 lysate on small-molecule microarray, probe aHis, 635 nm (AID 1123); conditions: COS7 cell lysate, fluorescence, higher = more signal;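 note: z-score combines 667nm fluorescence intensity with signal-to-noise per printed compound spot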
[6] = probe aLAP1 signal on lysate-treated microarray – cell lysate, small-molecule microarray, COS7 lysate, primary screen (AID 1124); conditions: probe aLAP1, fluorescence, higher = more signal;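 note: lysate comes from COS7 cells expressing LAP1 and is applied at 0.3 µg/mL; score merges spot fluorescence near 667 nm with signal-to-noise over triplicate slides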
Sam68 (KHDRBS1) = assay: compounds binding KHDRBS1 protein – biochemical, small-molecule microarray, 635 nm fluorescence, primary screen (AID 1125); conditions: higher = more signal;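 note: score merges 667 nm channel intensity with signal to noise over triplicate slides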
[7] = system: Chordin-like protein 2 (CHRDL2); assay: compounds binding chordin-like 2 – biochemical, small-molecule microarray, 635 nm fluorescence, primary screen (AID 1126); conditions: fluorescence 635 nm, higher = more signal;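 note: printed compound slides probed with Chrdl2 protein at 4 µg/mL for 1 h at 4 C; score merges 667 nm emission intensity with signal to noise over three replicate slides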
[8] = biological target: Concanavalin-A (Canavalia ensiformis) (UniProt P02866); assay: compounds binding concanavalin A lectin – biochemical, small-molecule microarray, Alexa647 label, 635 nm, artefact control for SMM control protein annotation, primary screen (AID 1127); conditions: ConA-A647 binding fluorescence, higher = more signal;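 note: z combines 667 nm emission intensity with signal-to-noise across three replicate slides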
Sequence of Concanavalin-A (Canavalia ensiformis) (P02866 whole entry, looked up): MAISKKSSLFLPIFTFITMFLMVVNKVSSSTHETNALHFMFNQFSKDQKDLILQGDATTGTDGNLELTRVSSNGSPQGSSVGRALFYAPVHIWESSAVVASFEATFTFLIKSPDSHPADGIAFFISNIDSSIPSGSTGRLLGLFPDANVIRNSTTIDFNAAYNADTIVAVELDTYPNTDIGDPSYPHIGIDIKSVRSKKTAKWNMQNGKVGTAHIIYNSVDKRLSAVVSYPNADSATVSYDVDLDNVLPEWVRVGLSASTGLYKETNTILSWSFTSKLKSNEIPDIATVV

SMILES | composite z-score (Albumin (Bos taurus)) | composite Z-score [1] | composite z-score [2] | composite z-score [3] | composite z-score [4] | composite z-score [5] | composite z-score [6] | composite z-score (Sam68 (KHDRBS1)) | composite z-score [7] | composite z-score [8]
COc1cc(CO)cc(I)c1O[C@H]1C=C(C(=O)NCCO)C[C@@H](N(CC2CCCCC2)C(=O)c2cc3ccccc3oc2=O)[C@@H]1O | -0.0129 | 0.577 (inactive) | 0.0158 | -0.12 | -0.0979 | 0.14 | 0.379 | -0.461 | 0.538 | 0.358
COC(=O)[C@@]1(Cc2ccccc2CN=[N+]=[N-])N=C(c2ccc(OCCCO)cc2)O[C@H]1c1ccccc1N=[N+]=[N-] | -0.0759 | -0.22 (inactive) | -0.0164 | 0.215 | 0.569 | 1.33 | -0.507 | 0.454 | -0.388 | 0.544
C=CC[C@@]12N=C(c3ccc(OCCCO)cc3)O[C@@H]1c1ccccc1CN(Cc1ccccc1)C2=O | 0.127 | 0.999 (inactive) | 0.0242 | -0.053 | 0.496 | 1.96 | 0.377 | 1.29 | 0.213 | 1.02
CO[C@H]1COC(=O)[C@H](C)COC(=O)[C@H](Cc2ccccc2)NC(=O)CC=C[C@H]1C | -1.16 | 0.72 (inactive) | 0.62 | 0.087 | -0.612 | -0.826 | 0.266 | -1.02 | 1.53 | -0.994
COc1cc2c(cc1OC)CN(C(=O)[C@@H]1[C@H]3C(=O)O[C@H](c4ccccc4)[C@H](c4ccccc4)N3[C@H](c3ccccc3OCCO)[C@@]13C(=O)Nc1ccccc13)CC2 | 0.665 | -0.316 (inactive) | 0.746 | -0.112 | 0.609 | 0.938 | 1.31 | 1.2 | 0.182 | 0.997
COCC(=C=CC[C@H](O)c1ccc(OCCO)cc1)C[C@H](O)c1ccccn1 | -0.769 | 1.14 (inactive) | -0.217 | -0.0942 | 0.603 | 0.257 | -0.0662 | 0.359 | -0.6 | 0.0109
O=C(NCC(O)CO)[C@]1(Cc2ccccc2)N=C(c2ccc(OCCCO)cc2)O[C@@H]1c1ccccc1 (stereo not given in full) | 0.974 | 0.749 (inactive) | 0.101 | 0.257 | 0.366 | 3.43 | 0.634 | 1.03 | -1.93 | 0.922
O=C1C2C=CC(C(O)C#Cc3ccccc3)N(Nc3ccccc3)C2C(=O)N1c1ccccc1 (stereo not given) | 0.812 | 0.634 (inactive) | -0.0077 | -0.0176 | 0.812 | 1.94 | 0.435 | 0.432 | -0.575 | -0.414
NC(=O)NCC#Cc1ccc2c(c1)[C@]1(C(=O)N2)[C@H](c2ccccc2OCCO)N2[C@H](c3ccccc3)[C@H](c3ccccc3)OC(=O)[C@H]2[C@@H]1C(=O)N1CCN(c2ncccn2)CC1 | 0.0405 | 0.39 (inactive) | 0.0539 | -0.0907 | 0.335 | 1.82 | 0.614 | 1.29 | 0.326 | 0.946
CO[C@H]1COC(=O)[C@H](C)NC(=O)CC=C[C@@H](C)[C@H](NS(=O)(=O)c2ccc(C)cc2)COC(=O)[C@@H](OCc2ccccc2)C=C[C@@H]1C | 0.228 | 0.0585 (inactive) | -0.0932 | -0.154 | -0.367 | -0.959 | -0.659 | 0.133 | 1.03 | -0.333
Cc1ccc(S[C@]2(C(=O)NC(C)C)CC(=O)N(C3Cc4ccccc4C3)[C@@H]2c2ccc(CO)cc2)cc1 | 0.451 | 0.52 (inactive) | -0.409 | -0.205 | 0.81 | 1.86 | 0.123 | -0.0334 | -1.2 | 1.16
C=CCC(OC(C)=O)[C@@H]1[C@@H](N(Cc2ccc(-c3ccccc3)cc2)C(=O)c2ccc(-c3ccccc3)cc2)c2cc(OCCCO)ccc2N1C(=O)Cc1ccc(OC)cc1 (stereo not given in full) | 0.4 | 0.344 (inactive) | 0.0065 | -0.183 | 0.0703 | 0.0095 | 0.061 | 0.0768 | -0.0682 | 0.411
CC(C)(C)OC(=O)CC[C@]1(C(=O)NCCN2CCOCC2)N=C(c2ccc(OCCCO)cc2)O[C@H]1c1ccccc1CN=[N+]=[N-] | 0.433 | 0.192 (inactive) | 0.145 | -0.057 | 0.865 | 2.05 | 0.663 | 1.32 | -1.1 | 0.922
CCCC=C(CCC)[C@@H](NC(=O)c1ccc(C(F)(F)F)cc1)c1ccccc1 | -0.0332 | 0.0895 (inactive) | 0.191 | -0.0007 | 0.104 | 1.29 | -0.805 | 0.989 | -0.815 | 0.483
CCCCCCc1nc(-c2cc(C)c(OC)c(C)c2)cc2c1[Si](C(C)C)(C(C)C)O[C@H]2c1ccccc1 | -0.0154 | -0.315 (inactive) | -0.194 | -0.0191 | -0.398 | -0.301 | -0.136 | -0.728 | -0.182 | -0.152
CCC(=O)[C@]12O[C@@]3([C@@H]4C(=O)OCC[C@@H]41)N(Cc1ccccc1)C(C)=C(C(=O)OC)[C@@H](c1ccccc1)N3C2=O | 0.226 | -0.428 (inactive) | -0.207 | -0.164 | 0.463 | -0.859 | -0.242 | -1.07 | -0.334 | -1.17
CCCC[C@@H]1C[C@H]1[C@@H](NC(=O)c1ccccc1)c1ccccc1C(F)(F)F | 1.01 | -0.814 (inactive) | 0.0493 | 0.0116 | 0.412 | 3.03 | 0.13 | 1.14 | 0.377 | 1.17
CO[C@@H]1COC(=O)[C@H](C)NC(=O)CC=C[C@@H](C)[C@H](NS(=O)(=O)c2ccc(C)cc2)COC(=O)CC=C[C@@H]1C | -0.471 | 0.237 (inactive) | 0.0066 | -0.0554 | -0.185 | 0.0657 | -0.319 | -0.354 | -0.0932 | -0.809
CO[C@@H]1COC(=O)[C@H](COCc2ccccc2)NC(=O)CC=C[C@@H](C)[C@H](OC)COC(=O)[C@H](COCc2ccccc2)NC(=O)CC=C[C@H]1C | -0.711 | -0.14 (inactive) | -0.0063 | -0.112 | -0.319 | 0.107 | -0.225 | -0.136 | 1.1 | -0.582
CCOC(=O)C1=CCC(c2cccc3ccccc23)N(S(=O)(=O)c2ccc(C)cc2)C1 (stereo not given) | 0.816 | 0.494 (inactive) | 0.056 | -0.0731 | 0.401 | 1.41 | 0.117 | 1.12 | 0.341 | 1.08
C=CC[C@]1(C(=O)NCC(O)CO)N=C(c2ccc(OCCCO)cc2)O[C@H]1c1ccccc1 (stereo not given in full) | 0.704 | 1.59 (inactive) | -0.0391 | -0.0877 | 0.793 | 3.04 | 1.3 | -0.126 | -1.43 | -0.49
C[N+](C)(C)CCCC[C@@H]1NC(=O)[C@H]2C[C@@H](C(=O)NCc3ccc(F)cc3)[C@@H](c3cccc(OCCO)c3)N2C1=O | 0.392 | 1.57 (inactive) | -0.0328 | -0.179 | 0.811 | 1.48 | 0.633 | 1.15 | 0.864 | 1.08
COc1cc2c(cc1OC)CN(C(=O)[C@H]1[C@@H]3C(=O)O[C@@H](c4ccccc4)[C@@H](c4ccccc4)N3[C@@H](c3ccc(O)cc3)[C@]13C(=O)Nc1ccc(C#CC4(O)CCCCCC4)cc13)CC2 | 0.693 | 1.04 (inactive) | 0.974 | 0.286 | 0.774 | 3.61 | 0.876 | 1.29 | 1.24 | 1.13
CO[C@H]1O[C@H](CO)[C@@H](OC(=O)Nc2ccc3c(c2)OCO3)[C@H](OC(=O)Nc2ccccc2)[C@@H]1OC(=O)Nc1ccccc1 | 0.792 | 0.0474 (inactive) | -0.004 | -0.0952 | 0.743 | 3 | 0.982 | 1.29 | -0.0509 | 1.09
C=C(CCCC)C(=O)CC[C@@H](OC(=O)c1cccnc1)c1cccc(OCCO)c1 | -1.06 | -0.123 (inactive) | 0.0351 | -0.148 | 0.15 | 0.0383 | 0.0475 | 0.789 | 0.207 | -0.158
O=C1OCCC=C[C@H]2OC34C=CCN(Cc5ccccc5)C(=O)[C@H]3N(CCO)C(=O)[C@@H]4C12 (stereo not given in full) | -0.121 | -0.141 (inactive) | -0.0967 | -0.19 | 0.459 | -0.59 | -0.227 | -1.04 | -0.849 | -1.18
COc1cc([C@@H]2N[C@H](C(=O)O)Cc3c2[nH]c2ccccc32)cc(OC)c1OC | 0.1 | -0.651 (inactive) | 0.059 | -0.089 | -0.0165 | -0.0553 | 0.238 | 0.0713 | 0.475 | 0.245
CC(C)N1CC=CC23O[C@@H]4/C=C\CCCOC(=O)C4[C@H]2C(=O)N(CCO)[C@@H]3C1=O (stereo not given in full) | 0.767 | 1.95 (inactive) | -0.0918 | -0.0874 | 0.893 | 0.572 | 1.43 | 0.534 | -1.4 | 0.329
